Compound activity as filed in PubChem BioAssay.
Shown are actives, neighbours in structure and some others; about 0.9% of the full set was active somewhere.
PPARg SRC-3 ag: PPARgamma agonists recruiting SRC-3 coactivator, primary screen, biochemical | 200,000 tested, 0.26% active | biochemical PPARgamma/SRC-3 coactivator recruitment assay | activation, % at 8 µM | Peroxisome proliferator-activated receptor gamma (Homo sapiens), P37231; in the data active = activation above about 23%;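 note: 0% = DMSO and 100% = reference agonist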
Target sequence (P37231 whole entry, looked up): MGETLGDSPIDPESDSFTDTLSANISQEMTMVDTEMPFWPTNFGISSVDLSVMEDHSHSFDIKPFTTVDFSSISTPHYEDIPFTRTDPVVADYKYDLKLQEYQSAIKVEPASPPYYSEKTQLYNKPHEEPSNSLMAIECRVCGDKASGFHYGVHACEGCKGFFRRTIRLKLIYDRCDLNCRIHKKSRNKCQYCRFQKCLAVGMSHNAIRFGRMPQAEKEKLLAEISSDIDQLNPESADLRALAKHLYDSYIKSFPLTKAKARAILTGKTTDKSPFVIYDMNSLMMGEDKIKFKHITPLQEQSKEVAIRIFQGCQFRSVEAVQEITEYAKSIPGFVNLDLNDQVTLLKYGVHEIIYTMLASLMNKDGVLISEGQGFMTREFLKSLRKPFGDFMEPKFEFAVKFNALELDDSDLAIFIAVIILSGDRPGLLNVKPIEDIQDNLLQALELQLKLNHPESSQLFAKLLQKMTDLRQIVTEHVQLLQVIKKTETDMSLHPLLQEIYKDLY
PPARg SRC2 recr: agonists of PPARg-SRC-2 recruitment, primary screen, biochemical, HTS | PPARgamma LBD-SRC-2 recruitment | 200,000 tested, 0.34% active | activation, % at 8 µM | Peroxisome proliferator-activated receptor gamma (Homo sapiens), P37231; in the data active = activation above about 22%;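 note: 0% = vehicle and 100% = reference agonist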
SRC3 TRFRET art: TR-FRET detection interference compounds, artefact control for PPARgamma SRC-3 recruitment agonists, biochemical, TR-FRET ratio; AID 1048, 2008; TR-FRET artefact counter-screen, PPARgamma/SRC-3 format; stronger effect = higher value; TR-FRET ratio at 8 µM; 99,000 tested, 0.39% active
PPARg SRC-1 ag: PPARgamma agonists recruiting SRC-1 coactivator, primary screen, biochemical; Peroxisome proliferator-activated receptor gamma (Homo sapiens), P37231; PPARgamma-SRC-1 coactivator recruitment biochemical assay; activation, % at 8 µM; 200,000 tested, 0.41% active; AID 631, 2007; in the data active = activation above about 19%;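 note: 0% = DMSO and 100% = reference agonist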
SRC1 TRFRET art: TR-FRET detection interference compounds, primary screen, artefact control for PPARgamma SRC-1 recruitment agonists, biochemical, TR-FRET emission ratio | TR-FRET detection artefact counter-screen; stronger effect = higher value | TR-FRET ratio at 8 µM | 99,000 tested, 0.34% active; in the data active = TR-FRET ratio above about 2300
SRC2 TRFRET art: TR-FRET signal artefacts, primary screen, artefact control for PPARgamma SRC-2 agonist project, biochemical; TR-FRET artefact counter-screen; stronger effect = higher value; TR-FRET ratio at 8 µM; 200,000 tested, 0.4% active; AID 1049, 2008
* marks the source's active call; other numbers are inactive results; . = no result given. Cut-off read from the data, not from the text of the source, unless noted: active = TR-FRET ratio above about 2000; inactive = the rest.

SMILES	PPARg SRC-3 ag	PPARg SRC2 recr	SRC3 TRFRET art	PPARg SRC-1 ag	SRC1 TRFRET art	SRC2 TRFRET art
COc1ccccc1C(=O)Nc1cccc(-c2cn3ccsc3n2)c1	27.6*	5.6	.	3.4	.	1580
CCOC(=O)c1nc(-c2ccccc2)oc1N1CCOCC1	2.5	4.6	1582	-2.8	1520	1476
O=C1NC2(CCCC2)N=C1c1ccc(Cl)cc1	-8.2	-1.9	.	3.5	.	1415
CCOc1ccc(C2C(C(=O)c3ccco3)=C(O)C(=O)N2CCCn2ccnc2)cc1 (stereo not given)	15.6	18.9	.	7.6	.	1743
CSc1ccc(/C=C/C(=O)c2ccc(NC(=O)C(C)C)cc2)cc1	0.3	7.9	.	-4.8	.	1546
COc1ccc(Cl)cc1NC(=O)COC(=O)c1cc(NS(=O)(=O)c2cccs2)ccc1O	-0.3	10.0	1442	5.0	1719	1498
CN(CC(=O)Nc1cccc2ccccc12)C(=O)/C=C/c1cccs1	-0.4	4.5	1441	2.0	1945	1592
CCN(CC)c1ccc(C=Nc2cc(C)ccc2C)c(O)c1	2.9	8.4	1646	20.9*	2287	1541
CCn1cc(CNCc2cn(C)nc2-c2ccc(C3CCCCC3)cc2)cn1	0.5	2.7	1641	22.4*	1896	1699
O=C(CSc1nnc(C2CC2)n1-c1ccccc1)NCCc1ccc(F)cc1	12.4	22.5*	.	0.2	.	2046*
Cc1sc2nc(CN3CCOCC3)[nH]c(=S)c2c1C	7.0	9.6	1733	17.2	1845	1943
CSC1=NC2(CC(c3ccccc3)Oc3cc(O)ccc32)CC(C)(C)N1 (stereo not given)	28.6*	11.8	.	3.9	.	1633
CC1CCc2sc(C(=O)Nc3nnc(SCc4ccc(F)cc4)s3)cc2C1 (stereo not given)	18.9	2.6	.	15.5	.	2241*
COc1ccc2c(c1)c(=O)oc1cc(O)ccc12	2.8	5.1	1675	-2.4	1714	1582
COc1ccc(/C=C2/C(=O)N(Cc3ccccc3)N=C2C)cc1	4.4	0.1	1500	1.3	1736	1595
Cc1cc(/C=C2/NC(=O)N(Cc3ccccc3F)C2=O)c(C)n1C	7.6	22.6*	1554	0.8	1719	1764
CC(=O)N1CCN(CC(=O)Nc2c(Cl)ccc(C)c2Cl)CC1	-5.2	-1.8	1491	8.5	1629	1613
COc1ccc(C2CC(c3ccccc3)=NN2C(=O)COC(=O)c2cc(S(=O)(=O)N3CCOCC3)ccc2F)cc1 (stereo not given)	3.6	5.4	2106*	15.7	2247	2124*
CCOc1cccc(C(=O)Nc2nc(-c3ccc(S(=O)(=O)N4CCOCC4)cc3)cs2)c1	19.4	18.1	.	14.0	.	2173*
Cc1cc(C)nc(/N=c2/ssnc2Cl)c1	27.9*	-3.5	.	8.6	.	1451
O=C(NCc1ccccn1)c1cc(-c2ccc(-c3ccccc3)cc2)nc2ccccc12	-1.2	0.8	2387*	2.5	1888	1653
CC1CC(C(F)(F)F)n2nc(C(=O)O)cc2N1 (stereo not given)	-15.1	-0.4	.	-5.4	.	1390
COc1ccc2c(c1)C(C)=CC(C)(C)N2S(=O)(=O)c1ccc(Br)cc1	2.1	-2.6	1611	-1.3	1832	1385
COc1ccc(C2CC(=O)c3c([nH]c(C(=O)OC(C)C)c3C)C2)cc1OC (stereo not given)	32.2*	-2.6	3447*	-1.5	1581	1553
CC(C)CCNC(=O)c1ccc(Cl)c(NC(=O)Cc2ccccc2)c1	1.6	3.5	1777	5.9	1763	1492
SMILES	PPARg SRC-3 ag	PPARg SRC2 recr	SRC3 TRFRET art	PPARg SRC-1 ag	SRC1 TRFRET art	SRC2 TRFRET art
CC(=O)c1ccc(NC(=O)COC(=O)c2ccccc2Sc2ccccc2C#N)cc1	0.4	0.5	2465*	-3.1	1874	1691
C#CCn1c(=NC(=O)c2ccc(Cl)s2)sc2cccc(OC)c21	29.7*	5.7	.	9.5	.	1639
O=C(Nc1nc(-c2ccc3c(c2)OCCO3)cs1)c1ccc(S(=O)(=O)N2CCCCC2)cc1	8.8	16.5	.	5.8	.	1917
Cc1ccc(C(=O)c2cnc3cc4c(cc3c2S(=O)(=O)c2ccccc2)OCCO4)cc1	-1.9	0.0	2485*	-7.0	2238	1863
CN1/C(=C\C(=S)Nc2ccccc2)C(C)(C)c2ccccc21	2.0	-1.4	1715	7.9	1780	1974*
Cc1nc(SCC(=O)Nc2ccc(F)cc2)c(C#N)c(C)c1CC(=O)c1ccc(Br)cc1	8.1	8.3	.	21.7*	.	1535
COc1cccc(C2C3=C(CCCC3=O)Nc3[nH]n(-c4ccccc4)c(=O)c32)c1 (stereo not given)	7.2	9.9	1360	-1.0	1713	1591
Cc1nc2cc(C(=O)O)ccc2n1-c1ccc(F)cc1F	5.9	5.7	.	0.2	.	1608
O=C(CSc1nc2nc3c(cc2c(=O)n1-c1ccccc1)CCCC3)Nc1cccc2ccccc12	-1.8	12.1	2727*	2.8	2437*	2372*
CC1CCCCN1CCn1c(=S)[nH]c2cc3c(cc2c1=O)OCO3 (stereo not given)	-1.5	-1.4	1550	-5.4	1685	1425
COCC(=O)NCc1ccc2c(c1)cc(C)n2C	-0.2	6.5	1649	6.2	1864	1821
O=S1(=O)CC2N=C(N(Cc3ccc(F)cc3Cl)c3ccccc3F)SC2C1 (stereo not given)	-6.4	25.4*	1453	3.1	1784	1811
COc1ccc(/C(O)=C2\C(=O)C(=O)N(c3cc(C)on3)C2c2ccc(OC)c(OC)c2)cc1OC (stereo not given)	-4.2	5.5	.	7.6	.	1427
COc1cc(C(=O)Nc2nc3ccc4nc(C)sc4c3s2)cc(OC)c1OC	9.1	4.4	.	15.6	.	1480
COC(=O)c1[nH]c2cc(OC)c(OC)cc2c1NC(=O)Oc1ccccc1	28.1*	9.8	.	3.8	.	1534
Cc1ccc2c(C(=O)N3CCN(c4ccccc4)CC3)cc(-c3cccnc3)nc2c1C	-0.9	1.9	1604	13.4	2369*	1394
Cn1c(=O)c2[nH]c(-c3ccccc3Cl)c(O)c2n(C)c1=O	2.1	1.3	1751	-5.8	1667	1382
CC(C)(C)c1nnc(NC(=O)CN2C(=O)C3C4C=CC(C4)C3C2=O)s1 (stereo not given)	36.3*	-10.8	.	-0.3	.	1429
CCCCCCC1CCC(C(=O)Nn2c(C)nc3ccccc3c2=O)CC1 (stereo not given)	-4.2	22.2*	.	4.6	.	1723
CSc1ccccc1-c1nnc(-c2ccccc2)o1	8.6	0.0	.	0.5	.	1741
O=C(COC(=O)Cn1cnc2ccccc2c1=O)Nc1ccccc1Sc1ccc(Cl)cc1	2.9	7.3	1594	2.3	1777	1589
Cc1ccc(Sc2c(C=O)c3ccccc3n2C)cc1	-1.2	8.9	.	7.0	.	1743
Cc1cc(NC(=O)CSc2nc(=O)cc(N)n2-c2ccc(Cl)cc2)no1	3.2	6.1	1389	8.1	1872	1516
